{
  "source": "paper PMC4552634",
  "about": "“A New Set of Chemical Starting Points with Plasmodium falciparum Transmission-Blocking Potential for Antimalarial Drug Discovery” (PLoS ONE, 2015)",
  "note": "Screen size: about 13,000 compounds; about 3,200 (25%) showed an effect of 50% or more. The list shows a part of the results.",
  "data": [
    {"system": "P. falciparum stage V gametocytes", "parameters": "BacTiter-Glo ATP luminescence viability of purified stage V gametocytes in 384-well plates, per cent inhibition versus DMSO", "details": "48 h, 5 µM; inhibitor", "units": {"% Inhibition": "%"}, "values": [
      {"smiles": "Nc1nc(N)c2c(ccc3c2ccn3CC2CC2)n1", "note": "[TCMDC-123991]", "% Inhibition": 40.96},
      {"smiles": "CCn1c(-c2nonc2N)nc2c(-c3cccc(NC(=O)Nc4ccc(C#N)cc4)c3)ncc(OCCCN)c21", "note": "[TCMDC-136194]", "% Inhibition": 88.46},
      {"smiles": "N#CCCn1nc(-c2ccc(Cl)cc2)c2c(c1=O)CCCC2", "note": "[TCMDC-123668]", "% Inhibition": -3.378},
      {"smiles": "O=C(O)C(F)(F)F.OC1CCCN(Cc2ccc(-c3ccc(-c4nc5cc(F)ccc5[nH]4)cc3)cc2)C1", "note": "(stereo not drawn) [TCMDC-133833]", "% Inhibition": -10.21},
      {"smiles": "CN1CCN(CC2(Nc3nccc(NCCc4cn(C)c5ccccc45)n3)CCCCC2)CC1", "note": "[TCMDC-135122]", "% Inhibition": 114.3},
      {"smiles": "COc1cc(C(=O)N2CCOC(CCN3CCC(c4ccc(Cl)cc4)CC3)(c3ccc(Cl)c(Cl)c3)C2)cc(OC)c1OC", "note": "(stereo not drawn) [TCMDC-135566]", "% Inhibition": -3.164},
      {"smiles": "O=C(CCCC(=O)Nc1ccc(C2=NCCN2)cc1)Nc1ccc(C2=NCCN2)cc1", "note": "[TCMDC-138427]", "% Inhibition": -1.956},
      {"smiles": "CS(=O)(=O)NCCCNCc1cccc(-c2ccc(-c3nc4ccc(C(F)(F)F)cc4[nH]3)cc2)c1", "note": "[TCMDC-133079]", "% Inhibition": -16.43},
      {"smiles": "CC(C)(C)c1ccc(CN2CCC(NC(=O)c3ccc(-c4cccc(C(F)(F)F)c4)s3)CC2)cc1", "note": "[TCMDC-134348]", "% Inhibition": -9.273},
      {"smiles": "Cc1cc(N[C@@H](Cc2ccccc2)C(=O)NCCc2ccccc2)nc(NCCc2ccccc2)n1", "note": "[TCMDC-134776]", "% Inhibition": 144.5},
      {"smiles": "COc1ccc(C=C2SC(=O)NC2=Nc2ccccc2)c(OC)c1", "note": "[TCMDC-123697]", "% Inhibition": 23.55},
      {"smiles": "Cc1[nH]nc2cc(F)c(-c3cc(OC[C@@H](N)Cc4ccccc4)cnc3-c3ccoc3)cc12", "note": "[TCMDC-136295]", "% Inhibition": 10.29},
      {"smiles": "O=C1CCCC1Sc1nc2ccccc2c(=O)n1-c1ccc(Cl)c(Cl)c1", "note": "(stereo not drawn) [TCMDC-125029]", "% Inhibition": -36.37},
      {"smiles": "O=C(NCC1CCN(Cc2cccc(C(F)(F)F)c2)C1)c1cc(-c2cccc(C(F)(F)F)c2)cs1", "note": "(stereo not drawn) [TCMDC-134483]", "% Inhibition": 53.9},
      {"smiles": "CC(C)COc1ccc(Cl)cc1Cc1nc(-c2nc3c(CN4CCN(C)CC4)cccc3[nH]2)cs1", "note": "[TCMDC-132173]", "% Inhibition": 82.6},
      {"smiles": "COc1cc(-c2nc3c4ccccc4c4ccccc4c3[nH]2)cc(OC)c1OC", "note": "[TCMDC-123980]", "% Inhibition": 2.227},
      {"smiles": "O=C(Nc1cccc(CN2CCCN(Cc3ncc[nH]3)CC2)c1)c1ccc(Cl)c(Cl)c1", "note": "[TCMDC-141833]", "% Inhibition": -19.06},
      {"smiles": "COc1ccc(F)cc1-c1ccccc1CNC(=O)CN(C)S(=O)(=O)c1cc(C)cc(Cl)c1C", "note": "[TCMDC-132302]", "% Inhibition": 82.24},
      {"smiles": "O=C(NC1CCN(CC2(c3ccccc3F)CCCC2)CC1)c1ccn[nH]1", "note": "[TCMDC-124837]", "% Inhibition": 65.27},
      {"smiles": "Cc1cccc2nc(-c3ccc(-c4cccc(NC(=O)Nc5ccsc5)c4)s3)[nH]c12", "note": "[TCMDC-133208]", "% Inhibition": 8.037},
      {"smiles": "CCN(CCCN1CCCCC1)c1cc(C)nc(Nc2cc(Cl)ccc2C)n1", "note": "[TCMDC-132446]", "% Inhibition": 50.43},
      {"smiles": "CCNc1cc(C(=O)N[C@@H](Cc2ccoc2)[C@H](O)CNC(C)CCCC(C)C)cc(N2CCCCS2(=O)=O)c1", "note": "(stereo partly drawn) [TCMDC-135411]", "% Inhibition": 37.57},
      {"smiles": "COC(=O)c1ccc(OCC(C)NCC(O)c2cccc(C(F)(F)F)c2)cc1", "note": "(stereo not drawn) [TCMDC-131464]", "% Inhibition": 25.27},
      {"smiles": "CC(C)(C(=O)Nc1ccc(N2CCC3(CCCN(CC4CC4)C3)CC2)c(Cl)c1)c1cccc(C(F)(F)F)c1", "note": "[TCMDC-134639]", "% Inhibition": -12.77},
      {"smiles": "CCc1sc(-c2ccc(C(C)(C)C)cc2)nc1C(=O)NCCCN1CCCC1=O", "note": "[TCMDC-133692]", "% Inhibition": 75.07},
      {"smiles": "Cc1ccc(C2CCN(CCCCNC(=O)c3ccc(NC(=O)c4ccc(Cl)cc4)cc3)CC2)c(OCC2CC2)c1", "note": "[TCMDC-138541]", "% Inhibition": 76.06},
      {"smiles": "O=C(Nc1ccc(F)cc1)c1cnc(N2CCN(c3ccncc3)CC2)c(Cl)c1", "note": "[TCMDC-134599]", "% Inhibition": 47.6},
      {"smiles": "COc1ccc(NC(=O)[C@H](CC(C)C)Nc2cc(C)nc(NCCc3ccc(F)cc3)n2)cc1", "note": "[TCMDC-134793]", "% Inhibition": 11.38},
      {"smiles": "CC1(C)N=C(N)N=C(N)N1OCCc1cccc2ccccc12", "note": "[TCMDC-131663]", "% Inhibition": 2.124},
      {"smiles": "COc1ccc2[nH]cc(C3CC4CCC(C3)N4CCC3CCN(C(=O)/C=C/c4ccc(Cl)c(Cl)c4)CC3)c2c1", "note": "(stereo not drawn) [TCMDC-139670]", "% Inhibition": 106},
      {"smiles": "CSc1ccc(CN2CCC(NC(=O)c3ccc(-c4cccc(Cl)c4)s3)CC2)cc1", "note": "[TCMDC-134341]", "% Inhibition": 12.93},
      {"smiles": "Cc1cnc(N2CCN(CC3CCN(C)CC3)CC2)nc1Oc1ccc(-n2ccnc2)cc1", "note": "[TCMDC-132782]", "% Inhibition": 41.72},
      {"smiles": "CCN1CCCC1CNC(=O)c1cc2c(-c3ccc(Cl)cc3)nn(C)c2s1", "note": "(stereo not drawn) [TCMDC-123579]", "% Inhibition": 67.12},
      {"smiles": "CN1CCN(Cc2nc(-c3ccc4c(Nc5ccc(Oc6ccccc6)cc5)ccnc4c3)cs2)CC1", "note": "[TCMDC-138409]", "% Inhibition": 54.56},
      {"smiles": "CC(=O)c1ccc(Nc2c(C(N)=O)cnc3cc(-c4c(C)noc4C)ccc23)cc1", "note": "[TCMDC-136058]", "% Inhibition": -8.163},
      {"smiles": "CCC(C)NS(=O)(=O)c1ccc2nc(Nc3ccc(C)c(Cl)c3)n(C(C)C(C)C)c2c1", "note": "(stereo not drawn) [TCMDC-134310]", "% Inhibition": -65.92},
      {"smiles": "COc1ccc(O)c(C(=O)c2cnc3c(c2)c(-c2ccc(F)cc2)c(C#N)c(=O)n3C)c1", "note": "[TCMDC-124509]", "% Inhibition": -11.41},
      {"smiles": "CC(C)(CNC(=O)[C@H]1CCCCN1)c1nc(-c2ccc(Cl)c(O)c2)c(-c2ccncc2)[nH]1", "note": "[TCMDC-141070]", "% Inhibition": -44.74},
      {"smiles": "O=C(CCNc1ccnc(NCCc2ccccc2)n1)Nc1ccccc1", "note": "[TCMDC-134809]", "% Inhibition": 42.97},
      {"smiles": "COc1cc2nc(NCCc3cccc(Cl)c3)nc(NCc3ccccc3)c2cc1OC", "note": "[TCMDC-135266]", "% Inhibition": 90.56},
      {"smiles": "Cc1cc(N[C@@H](CC(C)C)C(=O)NCc2cccs2)nc(Nc2ccccc2)n1", "note": "[TCMDC-134739]", "% Inhibition": -4.41},
      {"smiles": "Cc1cccc(C)c1NC1=NC(=S)N(c2cccc(Cl)c2)C12CCC(C(C)(C)C)CC2", "note": "(stereo not drawn) [TCMDC-124101]", "% Inhibition": -11.15},
      {"smiles": "CCOC(=O)NCCSC(C)(C)[C@H](NC(=O)[C@H](Cc1cc2ccccc2s1)[C@H](CC)N(O)C=O)C(=O)Nc1nccs1", "note": "[TCMDC-137792]", "% Inhibition": 7.703},
      {"smiles": "Cc1cccc2[nH]c(-c3ccc(-c4ccc(CNC(C)C)cc4)cc3)nc12", "note": "[TCMDC-132744]", "% Inhibition": -47.89},
      {"smiles": "CC(=O)N(Cc1ccccc1-c1cccc(CNCc2ccc3c(c2)OCO3)c1)C1CCN(Cc2ccccc2)CC1", "note": "[TCMDC-140526]", "% Inhibition": 86.49},
      {"smiles": "Cc1cccc2nc(-c3ccc(-c4cccc(CNCCCN5CCCC5=O)c4)s3)[nH]c12.O=C(O)C(F)(F)F", "note": "[TCMDC-132762]", "% Inhibition": -3.129},
      {"smiles": "COc1ccccc1Cc1nc2ccccc2nc1SCC(=O)Nc1cccc(C(F)(F)F)c1", "note": "[TCMDC-123879]", "% Inhibition": 0.3581},
      {"smiles": "Cc1cc(N[C@@H](Cc2ccccc2)C(=O)Nc2ccccc2)nc(NCCc2ccccc2)n1", "note": "[TCMDC-134777]", "% Inhibition": 63.66},
      {"smiles": "COc1nc(Nc2cccc(C)c2)nc(OC)n1", "note": "[TCMDC-124204]", "% Inhibition": -12.01},
      {"smiles": "COCCCNC(=O)[C@H]1CNCCN1C(=O)c1ccccc1", "note": "[TCMDC-141239]", "% Inhibition": -7.699},
      {"smiles": "CSc1ccc(C=CC(=O)NC(=O)c2ccccc2O)cc1", "note": "[TCMDC-123758]", "% Inhibition": 32.47},
      {"smiles": "CN(C)Cc1cccc(-c2ccc3ccnc(N)c3c2)c1", "note": "[TCMDC-136795]", "% Inhibition": 100.3},
      {"smiles": "COc1cccc(OC(C)(C)c2nc(N[C@@H](C)c3ccccc3)c3cn[nH]c3n2)c1", "note": "[TCMDC-136619]", "% Inhibition": 13.05},
      {"smiles": "O=C(Nc1cccc(-c2nn3ccccc3c2-c2ccnc(Nc3cccc(N4CCCC4=O)c3)n2)c1)c1cc(F)ccc1F", "note": "[TCMDC-135850]", "% Inhibition": 10.23},
      {"smiles": "CCc1c[nH]c2c(N3CCCC3=O)cc(C(=O)N[C@@H](Cc3ccccc3)[C@H](O)CNC3CCCCC3)cc12", "note": "[TCMDC-135024]", "% Inhibition": 43.33},
      {"smiles": "CCC(CC)C(CC(=O)NC(C)(C)CCc1ccccc1OC)Nc1ccc(C#N)c2ccccc12", "note": "(stereo not drawn) [TCMDC-132308]", "% Inhibition": 3.423},
      {"smiles": "COc1cc2nc(NCC3CCN(C(=O)c4ccc(-c5ccc(C(=O)N(C)C)cc5C)cc4)CC3)nc(N)c2cc1OC", "note": "[TCMDC-138182]", "% Inhibition": -26.73},
      {"smiles": "CS(=O)(=O)CCNCc1nc(-c2ccc3c(Nc4ccc(F)c(O)c4)ccnc3c2)cs1", "note": "[TCMDC-138437]", "% Inhibition": -66.48},
      {"smiles": "CC1CN=C(c2cccc(NC(=O)Nc3cccc(C4=NCC(C)N4)c3)c2)N1", "note": "(stereo not drawn) [TCMDC-137194]", "% Inhibition": 7.217},
      {"smiles": "COc1ccc(CCNCCCCCCNCCc2ccc(Cl)c(Cl)c2)cc1OC", "note": "[TCMDC-131275]", "% Inhibition": 106.4},
      {"smiles": "CCc1ccc2nc(-c3ccc(F)cc3)nc(SCC(=O)Nc3sc(C)c(C)c3C#N)c2c1", "note": "[TCMDC-125430]", "% Inhibition": 16.25},
      {"smiles": "Cc1cc(Oc2ccc(-n3ccnc3)cc2)nc(N2CCN(CCCN3CCCC3)CC2)n1", "note": "[TCMDC-132208]", "% Inhibition": 34.43},
      {"smiles": "CC1CC(NCCCNc2cc(=O)c3ccccc3[nH]2)c2c1cc(Cl)c(Cl)c2Cl", "note": "(stereo not drawn) [TCMDC-139480]", "% Inhibition": -50.98},
      {"smiles": "O=C(N[C@@H](Cc1ccccc1)C(=O)NC1CCCCC1)c1ccc(O)c(-c2cccc(C(F)(F)F)c2)c1", "note": "[TCMDC-140809]", "% Inhibition": 50.49},
      {"smiles": "CC(C)N1CCC(N(Cc2ccc(-c3ccc(C(F)(F)F)cc3)cc2)C(=O)Cn2c(SCc3cccc(F)c3F)cc(=O)c3ccccc32)CC1", "note": "[TCMDC-141157]", "% Inhibition": 117.9},
      {"smiles": "Cc1cc(N2CCCC2)nc(Nc2ccc(NC(=O)c3ccco3)cc2)n1", "note": "[TCMDC-124965]", "% Inhibition": -16.57}
    ]}
  ]
}
